This is a sample that favours compounds with a hit; in the whole collection about 5.6% have one here.
Six1-Eya2 inh = Six1/Eya2 interaction inhibition; Q15475+O00167; AlphaScreen GST-Six1/His-Eya2 binding, biochemical; hits give low values; activity change, % (no concentration beside the values); hit rate 0.56% among 360,000; in the data active = activity change below about -65%; inconclusive = mostly about -30% to -63%
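Six1/Eya2 binding was read as AlphaScreen signal after compounds were pinned into GST-Six1 plus His-tagged Eya2 (5X stock 250/500 nM) in pH 8.0 Tris/NaCl/TCEP buffer, beads added, then incubated 1 h, 37 C, dark.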
PKM2 act = increases activity of human pyruvate kinase M2; P14618; purified PKM2, Kinase-Glo ATP luminescence, activation; response scale: 0% is enzyme alone, no compound; Potency, µM (titrated, usually from 57.5 µM), without a hit: top-dose activation, actives largely listed as activators; hit rate 0.34% among 260,000; AID 1631; also: potency is read from the fitted curve at half-maximal effect; nearly all actives have a fitted effect of over 55% in size
Target sequence (P14618 whole entry, looked up): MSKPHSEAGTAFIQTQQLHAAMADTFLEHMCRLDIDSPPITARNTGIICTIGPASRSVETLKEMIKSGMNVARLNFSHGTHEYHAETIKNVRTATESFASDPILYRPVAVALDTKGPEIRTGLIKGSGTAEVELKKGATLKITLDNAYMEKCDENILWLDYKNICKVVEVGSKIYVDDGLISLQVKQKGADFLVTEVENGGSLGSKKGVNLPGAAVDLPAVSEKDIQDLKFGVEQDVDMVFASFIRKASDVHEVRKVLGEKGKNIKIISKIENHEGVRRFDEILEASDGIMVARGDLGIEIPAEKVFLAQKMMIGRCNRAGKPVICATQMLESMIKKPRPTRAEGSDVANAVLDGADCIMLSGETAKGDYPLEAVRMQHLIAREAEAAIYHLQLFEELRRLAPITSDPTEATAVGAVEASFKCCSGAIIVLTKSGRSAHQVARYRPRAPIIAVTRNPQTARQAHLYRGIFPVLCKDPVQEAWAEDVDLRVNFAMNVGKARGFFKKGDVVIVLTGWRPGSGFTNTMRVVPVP
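ATP formation by purified human PK-M2, quantified via coupled luciferase luminescence after 1 h at room temperature with 0.1 mM ADP and 0.5 mM PEP final.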
RORg inh = inhibitors of mouse ROR gamma transcriptional activity. P51450. Drosophila S2 Gal4-RORgamma UAS-luciferase reporter, 20 h. Potency, µM (highest dose often 53.6 µM), without a hit: at the highest dose activity change, negative = inhibition, most hits filed as inhibitors. hit rate 5.4% among 310,000. AID 2551; also: potency is read from the fitted curve at half-maximal effect; nearly all actives have a fitted effect of over 60% in size
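Compounds are pin-transferred onto Drosophila Schneider cells expressing a copper-inducible Gal4–ROR gamma transactivation domain fusion. After 1 hr, copper sulfate is added to 700 uM final; luciferase is read 20 hr later.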
Gal4-VP16 FLuc = counter-screen for ROR gamma inhibitors: Gal4-VP16 reporter | Drosophila S2 Gal4-VP16 UAS-luciferase, luminescence, 20 h | Potency, µM (top dose mostly 53.6 µM), inactives show at the top dose activity, negative = inhibition, usual class: inhibitors | hit rate 3.5% among 310,000;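 also: Gal4-VP16 expression switched on by copper sulfate through the metallothionein promoter; potency is read from the fitted curve at half-maximal effect; nearly all actives have a fitted effect of over 50% in size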
CtBP-E1A inh = CtBP/E1A binding inhibition | AlphaScreen GST-E1A/His-CtBP binding, 1536-well; hits give low values | activity change, % (concentration not given with the values) | hit rate 0.49% among 340,000 | AID 651724; in the data active = activity change below about -65%; inconclusive = mostly about -30% to -63%
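Protein mix (5X: 125 nM each GST-E1A, His-CtBP) was incubated with pinned compound 2 h at 37 deg C in dark, in 50 mM Tris pH 8.0 buffer with 300 mM NaCl. Glutathione donor and nickel acceptor beads followed; AlphaScreen signal read after 1 h.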
Starred values were filed as active, the others as inactive; ? = inconclusive; . = no result shown; [ ] = remark or other dose. Unless noted, calls follow the shape of the dose curve; as a rule, active = well fitted curve in the direction sought with a large enough effect; inconclusive = small, poorly fitted or top-dose-only effect, or another doubt; inactive = no such curve, though single readings can be large; an effect the other way counts as inactive or inconclusive. % is scaled to controls: 0 for no effect and ±100 for the full control effect.

SMILES	Six1-Eya2 inh	PKM2 act	RORg inh	Gal4-VP16 FLuc	CtBP-E1A inh
Cc1ccc(C(=O)OCC(=O)NC(C)C2CC3CCC2C3)cc1N (stereo unspecified)	0	.	.	.	0
Cc1cc(/C=N/Nc2ncnc(N)c2[N+](=O)[O-])c(C)n1-c1ccccc1	?	-28%	6.3µM*	6.3µM*	?
CCCCC1S/C(=N/N=C/c2ccco2)NC1=O (stereo unspecified)	13	3%	0.45µM*	2µM*	0
COC(=O)c1ccc(NC(=S)NC(=O)c2cc(-c3ccccc3)nc3ccccc23)cc1	-11	-1%	0.45µM*	2µM*	?
CC(NC(=O)COC(=O)/C=C/c1ccc(Cl)cc1)c1ccccc1 (stereo unspecified)	6	-2%	11%	-2%	-2
CN(C(=O)C1CCCO1)C1CCS(=O)(=O)C1 (stereo unspecified)	-2	.	.	.	8
CN(C)C(CNc1ncnc2sccc12)c1ccccc1 (stereo unspecified)	3	-13%	10%	3%	2
C=CCNC(=S)N/N=C/c1cn(C)c2ccccc12	-21	-2%	27%	-9%	-8
COc1ccc(S(=O)(=O)N2CCCCC2)cc1NS(=O)(=O)c1ccccc1	-4	.	.	.	0
Cc1ccn2c(CNCC3OCCc4ccccc43)c(C(=O)N3CCCCCC3)nc2c1 (stereo unspecified)	-2	-2%	3%	3%	2
Cc1nnc(NC(=O)c2oc3c(ccc4ccccc43)c2C)s1	4	-2%	13µM*	-5%	-6
Cc1ccccc1-c1nc(-c2ccccn2)no1	-13	-87%	7.1µM*	7.9µM*	0
COc1ccc(S(=O)(=O)Nc2cc(C(C)C)c(O)cc2C)cc1	4	22%	16µM*	?	0
CC(=O)Oc1cccc(N2C(=O)c3cccc4c([N+](=O)[O-])ccc(c34)C2=O)c1	-2	3%	8.9µM*	5.6µM*	.
Cc1ccn2c(Nc3ccccc3)c(-c3ccccn3)nc2c1	-74*	-2%	16µM*	-16%	-78*
CCCCCCCC/C=C/CCCCCCCC(=O)NCCOP(=O)(O)O	.	.	-11%	-8%	.
Cc1cc(-c2csc3nc[nH]c(=S)c23)cc(C)c1C	-10	-1%	0.32µM*	0.56µM*	3
CCCOc1cc(N)ccc1C(=O)OCCN(CC)CC	3	.	3%[2.98 µM]	5%[17 µM]	6
CC(C)c1ccc(-c2nnc(SCC(=O)NC3CC3)n2C)cc1	5	-2%	-5%	18%	6
CN(C)/C=N/C(=S)Nc1ccccc1Cl	4	-2%	6.3µM*	8%[10 µM]	0
COC(=O)Cc1ccc(NC(=S)NC(C)(C)C)cc1	22	1%	?	-13%	-14
CC1C/C(=C/c2cccn2C)C(=O)/C(=C/c2cccn2C)C1 (stereo unspecified)	?	-5%	13µM*	?	?
COc1cccc(C(C)(O)c2nc(/C=C/c3ccccc3)cs2)c1 (stereo unspecified)	1	.	.	.	1
O=C1c2ccccc2NC(c2cccc(O)c2)N1Cc1ccco1 (stereo unspecified)	2	12%	0%	1%	2
CCCOc1ccc([N+](=O)[O-])cc1C1NC(=S)NC(c2ccccc2)=C1C(=O)OCC (stereo unspecified)	-16	3%	6.3µM*	20µM*	-10
COc1cccc(/C=N/NC(=O)Cn2cnc3c2c(=O)n(C)c(=O)n3C)c1OC	-6	15%	-16%	1%	5
CCC(C)(C)NC(=S)Nc1ccccc1C	4	-4%	4µM*	11µM*	4
COc1ccc(-c2nc(-c3ccccn3)no2)cc1	0	-84%	0.56µM*	0.32µM*	3
CCOC(=O)C1CCN(c2ncnc3c2cnn3-c2ccccc2)CC1	-3	3%	-79%	-10%	3
COc1ccc(N2C(=O)CC(SCC(=O)O)C2=O)cc1 (stereo unspecified)	1	-7%	-22%	-12%	4
